Assay results from PubChem BioAssay AID485297 (National Center for Advancing Translational Sciences (NCATS), 2010).
About 9,100 (2.8%) of roughly 320,000 compounds were called active. Not shown: some 3% with an inconclusive outcome. The entries come from a sample that favours actives as a whole. Values without a mark were called inactive. Calls follow the shape of the dose curve; as a rule, active = well fitted activation curve with a large enough effect; inconclusive = small, poorly fitted or top-dose-only effect; inactive = no such curve, though single readings can be large or run the other way.

Assay: qHTS Assay for Rab9 Promoter Activators; also: nearly all actives have a fitted effect of over 60% in size; as to activation, negative = inhibition: % of control where 0% means no effect
Conditions: Huh7 Rab9 promoter-luciferase reporter, luminescence, 24 h; series mostly up to 9.22 µM; activation, negative = inhibition: at the top concentration
How it was run: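 Luciferase signal after 10 min detection reagent at ambient indicates Rab9 promoter upregulation; stably transfected Huh7 cells were treated 24 h with compound in DMSO at 37 °C, 5% CO2.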
Potency is read from the fitted curve at half-maximal effect.

| Structure (SMILES) | activation, negative = inhibition | Potency |
| --- | --- | --- |
| CC(C)CN(C(=O)CSc1nncn1C)C1CCS(=O)(=O)C1 (configuration not stated) | 1.54% | – |
| CCN(c1cccc(C)c1)S(=O)(=O)c1ccc(-c2coc(C)n2)cc1 | 0.0972% | – |
| CC(C)(C)OC(=O)N[C@H](C(=O)OC(C)(C)C)c1ccc(Br)cc1 | -3.11% | – |
| O=C(CN1C(=O)c2ccccc2S1(=O)=O)N1CCc2ccccc21 | -38.7% | – |
| Cc1ccccc1-c1nc(C#N)c(NCc2ccco2)o1 | -9.43% | – |
| CCOc1ccc(NC(=O)CN(C)C(=O)CCSc2ccc(F)cc2)cc1OCC | -5.95% | – |
| Cc1cccc(Nc2nc(-c3ccccc3)cs2)n1 | – | 3980 nM (active) |
| CCc1noc(C)c1C(=O)N1CCN(S(=O)(=O)c2cccc(C(F)(F)F)c2)CC1 | 13.5% | – |
| COc1ccc(C(=O)/C=C/c2ccc(OC3CSC3)cc2)cc1 | 1.39% | – |
| N#Cc1ccc(CSc2nnc3ccccn23)cc1 | -32.1% | – |
| CC1CCCCC12NC(=O)N(CC(=O)OCC(=O)NCc1ccc(F)cc1)C2=O (configuration not stated) | -4.59% | – |
| O=C1C=C(c2ccnc3cc(Cl)ccc23)C[C@@H](c2ccc3c(c2)OCO3)C1 | -5.37% | – |
| CCNC(=O)CC1C(=O)N(c2ccc(OC)cc2)C(=S)N1CCc1ccncc1 (configuration not stated) | 1.18% | – |
| Cc1cc(O)ccc1-c1cnc2ccccc2n1 | 22.3% | – |
| N#Cc1nc(Cc2cccc3ccccc23)oc1NCc1ccc2c(c1)OCO2 | 1.47% | – |
| Cc1ccc(C)c(OCC(=O)NNC(=O)C2CCC2)c1 | -2.73% | – |
| Cc1cccc(C(=O)O)c1[N+](=O)[O-] | -4.76% | – |
| CCOC(=O)/C(C#N)=C/c1ccc(N2CCN(Cc3ccccc3)CC2)cc1 | -0.0089% | – |
| Cc1nn(Cc2ccccc2)c(C)c1C(=O)NCCCN1CCCC1=O | -2.83% | – |
| O=[N+]([O-])c1cc(Br)c(O)c(/C=N/Nc2nc3ccccc3s2)c1 | -8.89% | – |
| CN(C)CCn1c(=S)[nH]c2ccc(Cl)cc2c1=O | 2.67% | – |
| CCNC(=O)N1CCN(S(=O)(=O)c2ccc3c(c2)OCCCO3)CC1 | -0.383% | – |

| Structure (SMILES) | activation, negative = inhibition | Potency |
| --- | --- | --- |
| CCOc1cccc2cc(C(=O)OCC(=O)Nc3c(C)cccc3CC)c(=O)oc12 | -0.156% | – |
| COCCNc1nnc(SCC(=O)NNC(=O)c2ccco2)s1 | 1.51% | – |
| Cc1ccc(C)c(OCc2cc(C(=O)N3CCN(c4cnccn4)CC3)no2)c1 | -1.14% | – |
| CCOc1ccccc1NC(=O)NC1CCCCCCC1 | 0.121% | – |
| CCN(CC(=O)NCCc1ccccc1)S(=O)(=O)c1ccc(C)cc1 | 1.84% | – |
| CCN(CC)S(=O)(=O)c1ccc2[nH]c(=O)cc(C(=O)N(C)C3CCS(=O)(=O)C3)c2c1 (configuration not stated) | 10.2% | – |
| COc1ccccc1C1=CC(=O)C[C@H](c2ccc(F)cc2)C1 | -6.18% | – |
| Cc1cc(C(=O)CSc2nc(N)cc(=O)[nH]2)c(C)n1Cc1ccco1 | -17.4% | – |
| COc1ccccc1-n1ccnc1SCC(=O)NC(C)(C)C | -2.9% | – |
| CCCc1ccc(OCCNC(=O)c2ccco2)cc1 | 28.3% | – |
| O=C(/C=C/c1ccco1)Nc1ccc(Oc2ccccc2)cc1 | – | 3980 nM (active) |
| O=C(CSc1nnc(-c2ccco2)n1CC1CCCO1)c1ccccc1 (configuration not stated) | 14.8% | – |
| C/C(CC(=O)Nc1cccc(F)c1)=N\NC(=O)C(=O)NC1CCCCC1 | 0.896% | – |
| COc1cc2ccccc2cc1C(=O)Nc1ccc(NC(=O)c2cccs2)cc1 | 2.39% | – |
| N#Cc1ccc(C(=O)OCC(=O)NC(=O)NC2CCCCC2)cc1 | -3.13% | – |
| CC(C)(C)c1csc(NC2=NS(=O)(=O)c3ccccc32)n1 | – | 1260 nM (active) |
| Cc1cc(N/C=C\C(=O)c2ccc(Cl)c(Cl)c2)no1 | – | 2820 nM (active) |
| Cc1ccc(C(=O)c2c(NC(=O)c3ccccc3)sc(C)c2C)cc1 | -0.247% | – |
| O=C(Nc1cccc(F)c1)NC1CCCCCCC1 | – | 3550 nM (active) |
| CC(=O)Nc1ccc(C(=O)Nc2nc(-c3cc(C)n(Cc4ccccc4)c3C)cs2)cc1 | -1.86% | – |
| CCCCC[C@H]1CN(C2CCCCC2)C(=O)[C@@H]1CC(=O)NCc1ccc(OC)cc1 | -4.04% | – |
| COc1ccccc1N1CCN(CC(=O)Nc2ccnn2C2CCCC2)CC1 | -1.51% | – |

| Structure (SMILES) | activation, negative = inhibition | Potency |
| --- | --- | --- |
| O=C(CCNS(=O)(=O)c1ccccc1)NCCCc1ccccc1 | 2.02% | – |
| Cc1ccc(S(=O)(=O)NCCNC(C)c2ccc(Br)cc2)cc1 (configuration not stated) | -8.2% | – |
| Cc1cccc(NS(=O)(=O)c2cccc(C(=O)NNC(=O)c3ccccc3O)c2)c1 | -12.8% | – |
| Cc1[nH]n(C(N)=S)c(=O)c1N=Nc1ccc(Cl)cc1Cl | – | 3980 nM (active) |
| Fc1ccc2nc(N3CCCCC3)sc2c1 | – | 891 nM (active) |
| CCCn1nc(C(=O)NNC(=O)CCOc2ccccc2OCC)c2ccccc2c1=O | -1.1% | – |
| O=C(c1cnn(-c2ccc(Cl)cc2)c1)c1ccccc1O | – | 3550 nM (active) |
| COc1ccccc1P(=O)(c1ccccc1)c1ccccc1NC(C)=O (configuration not stated) | -1.37% | – |
| COc1ccc(NC(=O)c2ccc(OC)cc2)cc1 | – | 1410 nM (active) |
| OCCC1CN(Cc2cccn2-c2nccs2)CCN1CCc1ccccc1 (configuration not stated) | -10.8% | – |
| Cc1cc(C)c(C#N)c(SCC(=O)N(CC(C)C)C2CCS(=O)(=O)C2)n1 (configuration not stated) | -8.44% | – |
| Cc1csc2nc(COC(=O)c3cccc(N(C)C)c3)cc(=O)n12 | – | 2820 nM (active) |
| CC(=NCC1CCCO1)c1c(O)[nH]c(=O)[nH]c1=O (configuration not stated) | 13.7% | – |
| O=C(Nc1ccc(Sc2ccc(Br)cc2)cc1)c1ccco1 | 0.424% | – |
| O=C(NCCS(=O)(=O)NCc1ccc(F)cc1)c1ccccc1 | -1.67% | – |
| O=C(O)c1ccc(N=NN2CCOCC2)cc1 | -0.19% | – |
| CCCC(=O)Nc1ccc2c(c1)nc(CCNC(=O)c1ccco1)n2C | 1.93% | – |
| O=C(Nc1ccc2c(c1)CCC2)c1ccc(Br)s1 | – | 1120 nM (active) |
| CCCCc1ccc(NC(=O)CN2C(=O)NC(Cc3ccccc3)C2=O)cc1 (configuration not stated) | 5.27% | – |
| O=C(COC(=O)Cc1ccccc1F)NCCc1ccccc1 | 0.179% | – |
| O=C(NCC#CCSc1nnc(-c2cccc3ccccc23)o1)c1cccs1 | 2.25% | – |
| O=C(CNC(=O)c1ccccc1F)c1ccc(Br)cc1 | – | 1260 nM (active) |

| Structure (SMILES) | activation, negative = inhibition | Potency |
| --- | --- | --- |
| COc1cccc(OCCOc2cccc(/C=N/n3cnnc3)c2)c1 | – | 2820 nM (active) |
| Cc1cc(C(F)(F)F)nn1-c1nc(-c2ccco2)cc(C(F)(F)F)n1 | 1.18% | – |
| Cc1ccc(C(=O)CNc2ccc(F)cc2)cc1 | 0.986% | – |
| Cc1ccsc1C(=O)OCC(=O)Nc1cccc(F)c1 | 19.3% | – |
| Cc1nc2ccc(NC(=O)C(F)(F)F)cc2o1 | 1.46% | – |
| Cc1c(C(=O)Nc2ccccc2)sc2nc3n(c(=O)c12)CCCCC3 | – | 2510 nM (active) |
| Cc1ccc2c(N)c(C(=O)c3ccccc3)sc2n1 | – | 3160 nM (active) |
| CCCCNC(=O)OCCSCCS(=O)(=O)c1ccc(Cl)cc1 | 1.89% | – |
| O=C(Nc1ccc(Cl)cc1)c1ccsn1 | – | 1780 nM (active) |
| Cc1ccc(S(=O)(=O)N2CCCCC2)cc1NC(=O)c1cccnc1 | 0.0836% | – |
| CC(C)OCCCNC(=S)N1CCC(C(=O)c2ccc3c(c2)OCCO3)CC1 | -2.99% | – |
| Cc1ccc(Nc2nc(N)nc(CSc3nnc(C)s3)n2)cc1 | – | 4470 nM (active) |
| CN(Cc1ccccc1)C(=O)CCc1ccccc1 | -9.9% | – |
| CCc1ccc2oc(-c3ccc(N)cc3)nc2c1 | – | 501 nM (active) |
| CCCCN(C(=O)c1ccc2ccccc2c1)c1c(N)n(CCCC)c(=O)[nH]c1=O | -2.5% | – |
| COC(=O)C1CCN(CC(N)=O)CC1 | 0.0472% | – |
| CC(C)OC(=O)c1sc2nc3c(cc2c1N)C(=O)CCC3 | – | 3550 nM (active) |
| NNC(=O)c1cccc(COCC(F)(F)C(F)F)c1 | 2.34% | – |
| CCN(C(=O)CSc1ncnc2c1cnn2-c1ccccc1)C1CCS(=O)(=O)C1 (configuration not stated) | -1.86% | – |
| NC(=O)c1cc2ccccc2o/c1=N/NC(=O)c1cccc(F)c1 | 12.8% | – |
| COC(=O)c1ccc(CSc2ccc(S(=O)(=O)N3CCCCC3)cn2)cc1 | -0.29% | – |
| COc1cc(NC(=O)c2ccc3c(c2)OCO3)ccc1NC(=O)c1cccs1 | 4.9% | – |

| Structure (SMILES) | activation, negative = inhibition | Potency |
| --- | --- | --- |
| CCN(CC)CCN1C(=O)C(=O)/C(=C(/O)c2cnn(-c3ccccc3)c2C)C1c1cccs1 (configuration not stated) | – | 2510 nM (active) |
| S=C(NNC(=S)NC1CC2C=CC1C2)NC1CC2C=CC1C2 (configuration not stated) | 6.58% | – |
| CN(C)c1cc2c(Nc3ccc4c(cnn4Cc4ccccc4)c3)ncnc2cn1 | -30.6% [at 46.1 µM] | – |
| NC(=O)c1ccsc1NC(=O)c1ccco1 | 3.95% | – |
| COc1ccc(S(=O)(=O)Nc2cc(C)on2)cc1NC(C)=O | 1.82% | – |
| CC(=O)c1sc(NC(=O)CCN2C(=O)C3CC=CCC3C2=O)nc1-c1ccccc1 (configuration not stated) | 2.81% | – |
| CC(CCc1ccccc1)NC(=O)c1cnc(Cl)c(Cl)c1 (configuration not stated) | -1.69% [at 1.84 µM] | – |
| CCCc1cc(-c2nc(-c3ccc(C)cc3)cs2)ccn1 | -0.323% | – |
| Cc1nc(-c2ccc(NC(=O)c3cccs3)cc2)cs1 | – | 398 nM (active) |
| CC(=O)O[C@H]1c2ccccc2-c2ccccc2[C@@H]1OC(C)=O | -1.15% | – |
| Cc1ccc(S(=O)(=O)N(NC2=NS(=O)(=O)c3ccccc32)C(=O)c2ccccc2)cc1 | 0.999% | – |
| CC(=O)c1sc(NC(=O)C2=NN(c3ccccc3)C(=O)CC2)nc1C | 0.789% | – |
| CCCN(CC(=O)Nc1ccccc1C)C(=O)c1ccc2[nH]c3c(c2c1)CC(C)CC3 (configuration not stated) | 1.6% | – |
| COc1cc(CC(=O)NCc2cccs2)cc(OC)c1OC | 1.53% | – |
| Cc1ccc(/C=N/NC(=O)c2sccc2OCc2ccc(F)cc2)cc1 | -11.5% | – |
| CC(=O)Nc1ccc(S(=O)(=O)N2CCn3cccc3C2C)cc1 (configuration not stated) | 0.255% | – |
| CN(CC(=O)Nc1ccc(Cl)cc1)C(=O)c1ccc(COc2ccccc2)cc1 | -6.62% | – |
| O=C(CSC(=S)N1CCOCC1)c1cc(Br)cc(Br)c1O | 6.93% | – |
| CC(C(=O)N1CCc2ccccc21)N(C)CC(=O)Nc1ccc(F)cc1 (configuration not stated) | -0.555% | – |
